# Assay results published in PubChem BioAssay AID434958 (Southern Research Specialized Biocontainment Screening …, 2010).
# In all, about 1,200 compounds went through this assay and about 400 (33%) were called active. Not all results are given here. Results with a measured potency or affinity are listed apart. A number with no mark means an inactive call. How the calls were made is not given here.
# Experiment: mammalian cell cytotoxicity, dose response, cytotoxicity control (AID 434958);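 further: cells exposed to compound for 72 hours before readout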
# Details: cytotoxicity counter-screen; series mostly up to 40 µM; viability: at the top concentration
row,Structure (SMILES),viability
1,CCOC(=O)c1c(NC(=O)COC(=O)c2ncc(Cl)c(Cl)c2Cl)sc(C(=O)N(C)C)c1C,101%
2,COc1cc(OC)c2ccc(=O)oc2c1C(CC(=O)N1CCN(c2ccccc2)CC1)c1ccc2c(c1)OCO2 (configuration not stated),108%
3,CCC(C(=O)Nc1ccccc1N1CCCC1)c1ccccc1 (configuration not stated),99.2%
4,CCOCC(=O)N1CCN(c2ccc(F)cc2)CC1,91.1%
5,O=C(c1cccc(Cl)c1)N1CCN(Cc2ccccc2F)CC1,102%
6,Cc1ccc(CNC(=O)c2ccccc2NC(=O)CSc2nnnn2C)cc1,102%
7,Cc1ccc(C)c(NC(=O)COC(=O)c2ccc(S(=O)(=O)N3CCCCC3)cc2)c1,93.8%
8,O=c1[nH]c(C2CCN(S(=O)(=O)c3ccc(S(=O)(=O)NC4CC4)cc3)CC2)nc2c1nnn2Cc1ccc(F)cc1,110%
9,COc1cccc(-c2nnn(CC(=O)Nc3cc(OC)c(NC(=O)c4ccco4)cc3OC)n2)c1,85.2%
10,COCCCn1c(=O)/c(=C\c2ccccc2OC(C)C)s/c1=C(/C#N)C(=O)Nc1ccc(C(=O)O)cc1,87%
11,O=C1c2ccccc2N2C(=O)c3ccccc3C2N1O (configuration not stated),98.3%
12,CSc1ccccc1NC(=O)c1c(Br)cnn1C,91.4%
13,C(=N\n1cnnc1)/c1ccc(-c2ccccc2)cc1,93.4%
14,CCc1ccc(N2C(=O)c3sc4nnc(-c5ccccc5)c(=O)n4c3C2=O)cc1,95%
15,Cn1c(/C=C/c2ccc(Cl)cc2)nc2ccccc2c1=O,94.1%
16,CCOc1ccc2c(c1)c(C(C)=O)c(C)n2-c1ccccc1,86.3%
17,CCOC(=O)c1sc(NC(=O)CN2CCN(c3ccc(OC)cc3)CC2)nc1C,92.4%
18,O=c1cc(C(F)(F)F)c2sc(N3CCCCC3)nc2[nH]1,94.1%
19,COc1ccc(NC(=O)CCC2CCCC2)cc1OC,98%
20,CCN(CC)C(=O)COc1ccc(-c2nnc(Nc3ccc(OC)c(C(=O)NC)c3)c3ccccc23)cc1,91.5%
21,CCCc1cc(C(=O)Nc2ccc(C(C)=O)cc2)no1,95.1%

row,Structure (SMILES),viability
1,O=C1c2cccc3c(N4CCCCC4)ccc(c23)C(=O)N1c1ccccn1,95.5%
2,COC(=O)c1ccc(-c2cc(C(=O)O)c3cc4c(cc3n2)OCCO4)cc1,98.5%
3,C/C(=N/NC(=O)c1ccccn1)c1ccncc1,96.5%
4,C/C(=N\NC(=O)c1csc2ccccc12)c1ccc(O)cc1,87.5%
5,C/C(=N\NC(=O)c1ccncc1)c1c(O)n(-c2ccccc2)c(=O)[nH]c1=O,99.5%
6,O=C(NN=C(Cc1ccccc1)Cc1ccccc1)c1ccccc1F,84.8%
7,S=C(Nc1ccccc1Cl)N1CCCC(c2ccccc2)=N1,87.8%
8,CCN(CC)c1ccc(C=N/C(C#N)=C(\N)C#N)cc1,96.9%
9,COc1nc(-c2ccccc2)ccc1-c1noc(-c2cccnc2)n1,87.6%
10,CCn1nc(C)c([N+](=O)[O-])c1C(=O)NNC(=O)c1ccccc1Cl,103%
11,COc1cccc(-c2ccc(-c3noc(-c4ccccc4F)n3)c(OC)n2)c1,81.9%
12,Cc1cc(Br)cc2c(C(=O)NCC3CCCO3)cc(-c3ccccc3)nc12 (configuration not stated),83%
13,CCCn1c2ccccc2c2nnc(SCC(=O)OCC)nc21,104%
14,CC(C)(C)c1cc(Cc2ccccc2)[nH]n1,94.1%
15,COc1ccc([N+](=O)[O-])cc1NS(=O)(=O)c1ccc(Cl)c(C(=O)Nc2sc3c(c2C#N)CCCCC3)c1,99%
16,CCCC(=O)Nc1nc(-c2ccccc2)ns1,96.2%
17,Cc1ccc(C)c(S(=O)(=O)N2CCN(CC(=O)NC(C)c3ccccc3)CC2)c1 (configuration not stated),91.4%
18,O=c1oc(-c2ccccc2F)nc2scc(-c3ccccc3)c12,94.1%
19,Cc1ccc(C2=NN(C(=O)CN3C(=O)c4ccccc4S3(=O)=O)C(c3ccco3)C2)cc1 (configuration not stated),82.9%
20,COCCOC(=O)c1c(C)oc2ccc(OCc3cc(C(=O)OC)oc3C)cc12,90.5%
21,Cc1sc2nc(C(C)Nc3ccccc3N3CCOCC3)[nH]c(=O)c2c1C (configuration not stated),88.9%

row,Structure (SMILES),viability
1,CCCc1cc(NC(=O)COC(=O)c2nccnc2N)n(-c2ccccc2)n1,102%
2,CC(C)CCN1CC(O)=C(c2nc3ccccc3[nH]2)C1=N,84.1%
3,O=C(Nc1nc(-c2ccc3c(c2)OCCO3)cs1)c1ccc(S(=O)(=O)N2CCCCC2)cc1,91.1%
4,O=C(Nc1nnc(-c2ccc3c(c2)OCCO3)o1)C1CCCCC1,89.3%
5,CCSc1nnc(NC(=O)CSc2nccn2-c2cccc(C)c2)s1,102%
6,Cc1c(C(=O)NCCC2=CCCCC2)sc2ncnc(N3CCCCC3C)c12 (configuration not stated),82.1%
7,Cc1cc(C)c(NC(=O)CC(C)(C)C)c(Cl)c1,96.5%
8,COc1ccc(OC)c(NC(=O)CS(=O)(=O)c2ccccc2)c1,96.5%
9,Cc1cc(C)c2oc(-c3ccc(Cl)c(NC(=O)c4ccc(C#N)cc4F)c3)nc2c1,86.5%
10,Cc1ccc(OCC(=O)Nc2ccc(-c3nc4ncccc4o3)cc2)c(C)c1,103%
11,CCc1ccc(NC(=S)Nc2ccc3cn[nH]c3c2)cc1,101%
12,NC(=S)N/N=C/c1ccc([N+](=O)[O-])cc1,106%
13,O=C(COC(=O)c1ccc(Cl)cc1[N+](=O)[O-])NNC(=O)c1cccs1,107%
14,NNC(=S)NC1CC2CC1C1C=CCC21 (configuration not stated),91.1%
15,CCc1nc2scc(-c3cccs3)c2c(=O)o1,111%
16,Cc1c(-c2ccncc2)oc2ccc(Br)cc2c1=O,95.4%
17,Cc1ccc2c(Cl)cc(Cl)c(OCc3c(C)noc3C)c2n1,94.7%
18,Cc1ccc(/C=N\NC(=O)c2csnn2)cc1,95.1%
19,O=C(N/N=C/c1ccc(OC(=O)c2ccc3c(c2)OCO3)cc1)c1cncc(Br)c1,97.2%
20,Cc1cccc(C)c1NC(=O)C1CC2CCC1C2 (configuration not stated),100%
